# Measured values reported in PubChem BioAssay (NCI).
# Compounds without any hit were thinned out: in the full panel of roughly 79,000, 15% have a hit. A number with no mark means an inactive call. Activity calls are given as the source filed them. Rule as the data show it: active = growth inhibition above about 70%; inactive = the rest.
# Tests used:
# [1] = NCI Yeast Anticancer Drug Screen. Data for the rad50 strain (AID 155);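 also: 0% = growth of vehicle-only cultures of the same strain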; conditions: S. cerevisiae rad50 strain growth inhibition; at 50.0 µM; active compounds read high
# Summary of the method: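 Compounds were tested on a yeast strain with an engineered DNA damage repair alteration; the reported value is growth inhibition normalised to vehicle treatment.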
# [2] = NCI Yeast Anticancer Drug Screen. Data for the mec2-1 strain (AID 157); conditions: S. cerevisiae mec2-1 strain, at 50.0 µM, active compounds read high
# Summary of the method: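 Readout is yeast growth inhibition, normalised to vehicle-treated controls, in the mec2-1 strain exposed to compound.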
# [3] = NCI Yeast Anticancer Drug Screen. Data for the sgs1 mgt1 strain (AID 161);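 also: 0% = growth of cultures given vehicle only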; conditions: S. cerevisiae sgs1 mgt1 strain, at 50.0 µM, active compounds read high
# Summary of the method: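 Growth of a repair-deficient yeast mutant was monitored after compound treatment and expressed as inhibition relative to vehicle-treated cultures.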
# [4] = NCI Yeast Anticancer Drug Screen. Data for the cln2 rad14 strain (AID 165);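 also: 0% = growth equal to vehicle treated cultures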; conditions: S. cerevisiae cln2 rad14 strain, at 50.0 µM, active compounds read high
# Summary of the method: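 Relative to vehicle controls, growth inhibition of compound-treated cln2 rad14 yeast was recorded.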
# [5] = NCI Yeast Anticancer Drug Screen. Data for the bub3 strain (AID 167); conditions: S. cerevisiae bub3 mutant strain, at 50.0 µM, active compounds read high
# Summary of the method: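 Growth of a checkpoint-deficient yeast mutant is measured after compound exposure. Values represent inhibition relative to vehicle.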
# [6] = NCI Yeast Anticancer Drug Screen. Data for the mlh1 rad18 strain (AID 175); conditions: S. cerevisiae mlh1 rad18 strain growth inhibition; at 50.0 µM; active compounds read high
# Summary of the method: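 Test agents were incubated with a yeast strain of defined genotype (DNA damage repair defect). Inhibition of growth was derived by comparison with vehicle-exposed cultures.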
SMILES,growth inhibition [1],growth inhibition [2],growth inhibition [3],growth inhibition [4],growth inhibition [5],growth inhibition [6]
C=C1CCC(OC(C)=O)C2(C)C(OC(C)=O)CC3OC3(C)C2C(OC(C)=O)C2C(C)C(=O)OC2C1Cl (configuration not stated),3.2%,-20.8%,1.55%,6.45%,3%,4.8%
CCOC(=O)c1c(Nc2ccc(OC)cc2)n[nH]c1C,-7.85%,-34.3%,15.6%,9.6%,8.65%,-8.65%
O=C(O)c1ccc[n+](Cc2ccccc2)c1,4.9%,12.6%,-5.15%,-8.2%,-5.95%,2.15%
COc1cc(/C=N/N2CN(C(C)C(=O)O)B(NCCC(C)C)N=C2N)cc(OC)c1 (configuration not stated),0.85%,-10.4%,22%,-3.7%,23.6%,-6%
CCCC(CC/C(C)=N/NC(N)=O)[N+](=O)[O-] (configuration not stated),-20.1%,-9.25%,0.05%,-9.55%,4.75%,8.5%
COc1ccc2ccc3[nH]c4c(C)cnc(NCCCN(C)C)c4c3c2c1,34.8%,43.2%,55.9%,18.9%,45.9%,29.1%
COc1cc(C=C2C(=O)OC(C)(C)OC2=O)cc(OC)c1OC,3.45%,-22.1%,-11.3%,24.3%,-21.5%,9.05%
CCOC(=O)Nc1n[nH]nc1Cl,-21.5%,-10.1%,25.1%,-20.9%,-20.1%,-12.7%
CCOC(=O)c1ccc(Nc2nc3ccccc3nc2C(=O)OCC)cc1,-31.8%,-39.1%,-4.95%,-3.7%,18.4%,-26.9%
O=C1C=CC(=O)C2CC=CCC12 (configuration not stated),24.2%,50.4%,1.7%,-6.15%,4.55%,26.1%
CN(C)C(=S)Oc1cc(Cl)c(Cl)cc1Cl,86.1% (active),95.6% (active),91.3% (active),81.8% (active),91.3% (active),96% (active)
COC(=O)Cc1cccc2c(=O)c(S(=O)(=O)NC(=O)Nc3ccc(Cl)cc3)c(-c3ccccc3)oc12,20.9%,23.1%,31.6%,50.4%,35.4%,17.8%
CN(NC(=O)CCCl)C1=NCCN1,5.15%,-4.6%,-3.95%,-11%,8.1%,16.7%
COC(=O)NC(=O)CCC(=O)O,-0.15%,-2.8%,0.95%,-45.3%,7%,12.8%
CCCCCCCCCCCCCCCCCCNC(=S)/N=C\C(C(=O)Nc1ccccc1C)=C(/C)O,-9.8%,-11.8%,5.85%,0.55%,-21.4%,-5.65%
CC(C)(CO[C@H]1C[C@H]2CC[C@@]1(C)C2(C)C)[N+](=O)[O-],25.4%,-7%,50%,-17.4%,12.9%,18.4%
c1ccc(C(=C2CCC2)c2c3ccccc3cc3ccccc23)cc1,-10.1%,9.4%,-7%,5.8%,-17.9%,-20.1%
C=CC(=O)NC(=O)/C=C/c1cccnc1,17.4%,-8.05%,1%,-3.25%,10.7%,5.5%
COc1ccc(C(=O)NC(=S)Nc2cc(C(F)(F)F)ccc2Cl)cc1,-18.6%,0.1%,-11.2%,84.8% (active),-3.8%,11.7%
Clc1ccc(-c2oc(-c3ccc(Cl)cc3)c3ccccc23)cc1,-3.85%,-13.2%,4.75%,-78.2%,-15.5%,-23.6%
Cc1ccsc1/C=N/Nc1ncccn1,16.1%,10.7%,23.4%,3.7%,13.9%,24.1%

SMILES,growth inhibition [1],growth inhibition [2],growth inhibition [3],growth inhibition [4],growth inhibition [5],growth inhibition [6]
Cc1ccc(NC(=O)NCCCN2CCOCC2)cc1NC(=O)NCCCN1CCOCC1,-11.8%,-22.6%,3.85%,17.2%,8.3%,7.05%
CCOC1CN(C(=O)ON)N1C(=O)ON (configuration not stated),4.8%,-12.6%,-10.4%,-33.2%,-22.4%,4.85%
CCc1c(O)nc(Nc2nc3ccccc3[nH]2)[nH]c1=O,-34.4%,-21.8%,-21.4%,-23.5%,-33%,-56.5%
CCC[n+]1ccc(CCS(=O)(=O)c2ccc(N)cc2)cc1,6.15%,-6.55%,1.9%,-6%,21.4%,-16.7%
N#CCCC(CC#N)C1([N+](=O)[O-])CCCCC1 (configuration not stated),23.8%,29.2%,7.85%,53.1%,32.8%,3.55%
CN1CCN(c2ccncc2S(=O)(=O)N2CCN(C)CC2)CC1,-17.2%,-12.7%,1.2%,-15.4%,-11.4%,-2.5%
O=[N+]([O-])c1cccnc1Oc1cccc(C(F)(F)F)c1,-16.8%,21.9%,14.4%,-7.95%,-16.1%,1.15%
CCOC(=O)C(=O)O,12.3%,-9.3%,-4.85%,-7.8%,-5.05%,-5.7%
COC(=O)CCc1ccc(N)cc1,4.85%,-2.95%,9.5%,-4.3%,-2.1%,2.9%
O=C(/C=C(\O)c1ccc(Cl)cc1)C(=O)NN=C(c1ccccc1)c1ccccc1,39%,33.7%,3.1%,7.2%,14.5%,8.6%
OC1CSc2ccccc2-n2cccc21 (configuration not stated),25.8%,6.4%,21.8%,32.9%,6.75%,16.4%
COc1ccc(C2S/C(=C\c3ccccc3)C(=O)N2NC(=O)Cc2ccccc2)cc1 (configuration not stated),-12.8%,-54.2%,-7.5%,-69.7%,-18.6%,-12%
OCCc1cc2ccccc2c2ccccc12,-3.55%,6.75%,-4.8%,-11.9%,-15.9%,-12.9%
CCc1cccc(CC)c1NC(=S)NN,17.4%,15.3%,41.9%,-6%,24.2%,5.55%
CN(C)C(=O)Nc1ccc(C#N)cc1,10.1%,2.3%,-13.3%,-25.1%,-5.15%,-8.2%
CCOC(=O)C(C)(OCC)OCC,-13.4%,-13.2%,-17.2%,-8.55%,-0.3%,11.9%
COC1O[C@H]2CCN(C(=O)OCc3ccccc3)[C@H]2[C@H]1OCc1ccccc1 (some centres not stated),19.8%,-11.6%,20.2%,4.05%,28.6%,44.5%
CC(C)CCNCCC(C)C,35.7%,25.1%,-2.85%,-36.3%,-14.9%,21.9%
OCCCOC(c1ccccc1)(c1ccccc1)c1ccccc1,-22.9%,-29.4%,-30.2%,1.55%,-49.8%,-12.9%
Cc1[nH]nc2c1NC(=O)OC(C)C2 (configuration not stated),11.8%,-2.9%,0.9%,-9.85%,-2.85%,2.9%
C=CN1C(=O)NC2(CCCCC2)C1=O,-33.8%,-40%,-40.4%,7.55%,-10.3%,-25.6%
